Compound activity (PubChem BioAssay)
Only some compounds are listed: those with a hit (about 4.7% of all), similar ones and a draw of the others.
PfHsp90 yeast 2 = growth inhibition of PfHsp90-expressing yeast, primary screen, antimalarial PfHsp90 inhibitor project, S. cerevisiae, BacTiter-Glo luminescence, single point, set 2; BacTiter-Glo ATP, 48 h; yeast lacking PDR1 and PDR3 efflux regulators; inhibition, % at 9.4 µM; 310,000 compounds, 0.32% hits;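 active = every replicate shows inhibition above about 80%, whatever the replicate mean, limit read from the data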;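 also: 0% = DMSO neutral controls and 100% = 20 µM radicicol positive controls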
tim10-1 inh = growth inhibitors of tim10-1 mutant yeast, primary screen, luminescence, uHTS. 330,000 compounds, 2.2% hits. inhibition, % at 20 µM. AID 463190, 2010. S. cerevisiae tim10-1 ts strain growth, BacTiter-Glo, 24 h;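 active = inhibition of at least 40%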;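 also: mutant grown at 25 °C; 0% = DMSO wells with yeast and 100% = wells holding no yeast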
ATG4B inhibitor = ATG4B protease inhibitors, primary screen, biochemical, fluorescence, uHTS | inhibition, % at 8.33 µM | Cysteine protease ATG4B (Homo sapiens), Q9Y4P1 | ATG4B cleavage of LC3-PLA2, NBD-HPC fluorescence, 1 h | 340,000 compounds, 0.51% hits; in the data active = inhibition above about 40%
Target sequence (Q9Y4P1 whole entry, looked up): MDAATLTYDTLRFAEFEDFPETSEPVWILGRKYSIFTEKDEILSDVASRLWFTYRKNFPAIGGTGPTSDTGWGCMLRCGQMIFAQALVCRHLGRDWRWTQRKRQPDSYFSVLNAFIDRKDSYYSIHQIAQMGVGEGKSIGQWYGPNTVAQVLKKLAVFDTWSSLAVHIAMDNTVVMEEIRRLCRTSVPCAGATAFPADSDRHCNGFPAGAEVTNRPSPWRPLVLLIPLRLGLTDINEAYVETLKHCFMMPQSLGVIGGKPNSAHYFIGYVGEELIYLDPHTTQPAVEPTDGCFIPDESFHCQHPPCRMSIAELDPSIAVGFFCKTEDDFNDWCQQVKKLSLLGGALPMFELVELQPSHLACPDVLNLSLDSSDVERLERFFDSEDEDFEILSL
TIM10 inh = growth inhibitors of isogenic TIM10 control yeast, primary screen, counter-screen for tim10-1 yeast inhibitor project, luminescence, uHTS. S. cerevisiae TIM10 strain growth, BacTiter-Glo luminescence, 24 h. inhibition, % at 10 µM. 330,000 compounds, 1.4% hits;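 active = inhibition of 40% or more at the single tested concentration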;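 also: wild-type TIM10 isogenic control strain grown at permissive 25 °C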
SKKanGAS inh = S. pyogenes SKKanGAS growth inhibitors in kanamycin, primary screen, streptokinase expression inhibitor project, SKKanGAS strain, BacTiter-Glo luminescence. 6 h. inhibition, % at 7.5 µM. 300,000 compounds, 1.3% hits. AID 1662, 2009;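 active = mean replicate score, as percent of positive control median, at least 50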;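 also: strain carries kanamycin resistance gene driven by streptokinase promoter and grows in 40 µg/ml kanamycin; loss of luminescence reflects streptokinase promoter inhibition or plain growth inhibition; 0% = median of DMSO wells and 100% = positive control at its reference dose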
tim23-1 inh = growth inhibitors of tim23-1 mutant yeast, primary screen, luminescence, uHTS; S. cerevisiae tim23-1 growth, BacTiter-Glo luminescence, 24 h; inhibition, % at 20 µM; 330,000 compounds, 1.3% hits; AID 463212, 2010;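 active = growth inhibition of the mutant yeast at or above 50%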;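 also: temperature-sensitive mutant grown at 25 °C; plate controls were DMSO-treated mutant yeast for no effect and medium wells lacking yeast for full effect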
ATG4B confirm = ATG4B protease inhibitors, retest, confirmation, biochemical, fluorescence, single concentration. 320 compounds, 92% hits. ATG4B protease fluorescent substrate cleavage assay. shares compounds with ATG4B inhibitor. AID 504757, 2011. inhibition, % at 8.33 µM; in the data active = inhibition above about 39%
PLA2 counter = PLA2 enzyme inhibition, counter-screen for ATG4B inhibitor project, biochemical, single concentration, uHTS hits | shares compounds with ATG4B inhibitor | purified PLA2, NBD-C6-HPC fluorescence, 45 min | inhibition, % at 8.33 µM | 1,600 compounds, 66% hits; in the data active = inhibition above about 50%
Target sequence (P04054 whole entry, looked up): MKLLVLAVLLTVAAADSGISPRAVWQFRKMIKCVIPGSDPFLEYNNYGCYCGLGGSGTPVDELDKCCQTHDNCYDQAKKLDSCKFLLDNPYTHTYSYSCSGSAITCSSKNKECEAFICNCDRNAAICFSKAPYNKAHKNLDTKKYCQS
* hit, by the source's call.

For N#CCC(=O)Nc1ccc(C(=O)NCc2cccc(Cl)c2)cc1 the results were PfHsp90 yeast 2 -11.2, tim10-1 inh 12.5, ATG4B inhibitor 52.8*, TIM10 inh -10.8, SKKanGAS inh 1.7, tim23-1 inh 4.6 and PLA2 counter 71.2*.
For Cc1cc(C(C)(C)C)c(O)c(C(C)(C)C)c1 the results were PfHsp90 yeast 2 -3.0, tim10-1 inh -12.5, ATG4B inhibitor -5.7, TIM10 inh 3.6, SKKanGAS inh 2.3 and tim23-1 inh -17.3.
Screening OC(CN1c2ccccc2Sc2ccccc21)Cn1nnc2ccccc21 (stereo unspecified) returned PfHsp90 yeast 2 -15.8, tim10-1 inh 13.8, ATG4B inhibitor 44.4*, TIM10 inh 23.9, SKKanGAS inh 20.3, tim23-1 inh 14.1 and PLA2 counter 64.9*.
`O=C(CCN1C(=O)/C(=C/c2ccccc2)SC1=S)NNC(=O)c1ccncc1` gave PfHsp90 yeast 2 -65.6, tim10-1 inh -11.3, ATG4B inhibitor -0.6, TIM10 inh 2.5, SKKanGAS inh -8.6 and tim23-1 inh 1.7.
c1ccc(C2=Nc3c(ccc4ccccc34)C(c3ccncc3)=NN2)cc1 was read as PfHsp90 yeast 2 -49.3, tim10-1 inh 17.0, ATG4B inhibitor 47.4*, TIM10 inh 8.8, tim23-1 inh 33.6 and PLA2 counter 70.9*.
`Fc1cccc(Cl)c1CSc1nnc(COc2cccc3cccnc23)o1` gave PfHsp90 yeast 2 -19.2, tim10-1 inh -14.8, ATG4B inhibitor 64.2*, TIM10 inh 6.9, SKKanGAS inh 7.9, tim23-1 inh 21.5 and PLA2 counter 67.1*.
O=C(/C=C/N1CCOCC1)c1cc2ccccc2o1 was read as PfHsp90 yeast 2 4.1, tim10-1 inh 8.4, ATG4B inhibitor 64.8*, TIM10 inh 7.4, SKKanGAS inh 8.5, tim23-1 inh 8.6 and PLA2 counter 28.8.
Screening Cc1ccc(N2C(=O)c3ccc(N)cc3C2=O)cc1 returned tim10-1 inh 31.5, ATG4B inhibitor -17.9, TIM10 inh 4.4, SKKanGAS inh 5.7 and tim23-1 inh 22.8.
For O=S(=O)(Nc1nc2ccccc2nc1N1CCc2ccccc2C1)c1ccc(Cl)cc1 the results were PfHsp90 yeast 2 -1.9, tim10-1 inh 24.9, ATG4B inhibitor 40.1*, TIM10 inh -13.0, SKKanGAS inh -1.9, tim23-1 inh 24.4, ATG4B confirm 85.5* and PLA2 counter 4.3.
Screening CC(C)[C@H](NC(=O)c1ccc(C(C)(C)C)cc1)C(=O)Nc1nnc(C2CC2)s1 returned tim10-1 inh -0.7, ATG4B inhibitor 4.0, TIM10 inh -7.0, SKKanGAS inh -0.5 and tim23-1 inh 6.9.
For O=C(CCC1CCCC1)Nc1ccccc1-c1ccccc1 the results were PfHsp90 yeast 2 -21.6, tim10-1 inh 20.3, ATG4B inhibitor 45.4*, TIM10 inh 2.4, SKKanGAS inh 6.2, tim23-1 inh 26.5 and PLA2 counter 50.3*.
Screening CCCN1C(=O)/C(=C/c2ccc(N3CCCC3)c(C)c2)NC1=S returned PfHsp90 yeast 2 -43.8, tim10-1 inh 38.5, ATG4B inhibitor -1.6, TIM10 inh 28.3, SKKanGAS inh 33.3 and tim23-1 inh 21.4.
Cc1[nH]ccc(=O)c1OCC(=O)O was read as PfHsp90 yeast 2 5.1, tim10-1 inh -4.8, ATG4B inhibitor -7.6, TIM10 inh 6.7, SKKanGAS inh -8.0 and tim23-1 inh 7.6.
CCNC(=O)C(CC(C)C)NC(=O)C(CO)NC(=O)C1CCC(=O)N1 (stereo unspecified) was read as PfHsp90 yeast 2 -1.6, tim10-1 inh 3.0, ATG4B inhibitor -1.9, TIM10 inh -19.9, SKKanGAS inh -5.2 and tim23-1 inh 3.5.
Screening Cc1ccccc1S(=O)(=O)Nc1nc2ccccc2nc1N1CCc2ccccc2C1 returned PfHsp90 yeast 2 3.5, tim10-1 inh 37.6, ATG4B inhibitor 43.1*, TIM10 inh -14.9, SKKanGAS inh 2.2, tim23-1 inh 23.2, ATG4B confirm 62.0* and PLA2 counter 28.9.
`CCC(C)(C)C1CCc2c(sc(NC(=O)c3cccs3)c2C(N)=O)C1` (stereo unspecified) gave PfHsp90 yeast 2 -8.0, tim10-1 inh 18.8, ATG4B inhibitor -5.9, TIM10 inh 0.3, SKKanGAS inh 21.2 and tim23-1 inh 13.3.
`O=C(CCc1nc(-c2cccs2)no1)NCc1ccc(F)cc1Cl` gave PfHsp90 yeast 2 5.5, tim10-1 inh 12.7, ATG4B inhibitor 43.0*, TIM10 inh 12.8, SKKanGAS inh -3.0, tim23-1 inh 25.3 and PLA2 counter 53.9*.
For CC(C1CC2CCC1C2)n1c(COc2ccccc2F)nnc1SCC(N)=O (stereo unspecified) the results were PfHsp90 yeast 2 6.3, tim10-1 inh 20.2, ATG4B inhibitor 23.9, TIM10 inh 10.2, SKKanGAS inh 6.3 and tim23-1 inh 12.3.
`CC(CNC(=S)Nc1cc(F)cc(F)c1)CSc1ccc(Cl)cc1` (stereo unspecified) gave PfHsp90 yeast 2 12.0, tim10-1 inh 13.8, ATG4B inhibitor 46.5*, TIM10 inh 24.2, SKKanGAS inh 54.6*, tim23-1 inh 22.1 and PLA2 counter 69.5*.
For CC(=O)N1N=C(c2ccccc2)CC1c1ccc2c(c1)OCO2 (stereo unspecified) the results were PfHsp90 yeast 2 6.9, tim10-1 inh 11.3, ATG4B inhibitor -7.2, TIM10 inh -8.5, SKKanGAS inh -1.8 and tim23-1 inh 19.0.
For Cc1cc(Cl)ccc1Oc1ccc(C(N)=O)cc1[N+](=O)[O-] the results were PfHsp90 yeast 2 -21.1, tim10-1 inh 27.4, ATG4B inhibitor 52.8*, TIM10 inh -3.4, SKKanGAS inh 4.0, tim23-1 inh 11.0 and PLA2 counter 24.4.
`CCN1CCN(c2nc3c(C)cccn3c(=O)c2/C=C(\C#N)S(=O)(=O)c2ccccc2)CC1` gave tim10-1 inh -15.5, ATG4B inhibitor 50.2*, TIM10 inh -2.9, SKKanGAS inh 6.8, tim23-1 inh -8.3 and PLA2 counter 51.6*.
`CCOc1ccc(-n2nnnc2SCC(=O)c2ccccc2)cc1` gave PfHsp90 yeast 2 4.1, tim10-1 inh -0.7, ATG4B inhibitor 41.3*, TIM10 inh 10.8, SKKanGAS inh 7.5, tim23-1 inh -0.9 and PLA2 counter 51.3*.
